Measurements taken from ChEMBL document CHEMBL3988442, “University of Dundee, Small-Polar-MMV Screening Library” (2021).
Screen size: about 48,000 compounds; about 13,000 (27%) showed an effect of 50% or more. This is one part of the list.

tested on: Wolbachia pipientis; assay: Anti-Wolbachia Cell-Based Screen; assay type: functional; set-up: scale not given: in the data most compounds retested in dose-response had high values; conditions: 5 µM

| Structure (SMILES) | Percent Effect |
| --- | --- |
| COc1c(C2CCCN2C(=O)CCNc2ncccn2)c(C)nn1C (stereo unspecified) | 119.8% |
| CN1CC2(CCN(C(=O)c3ccc4c(=O)n(C)cnc4c3)CC2)CC1=O | -1.826% |
| CC(=O)c1cccc(C(=O)N2C[C@@H](CN3CCCCCC3)[C@@H](CO)C2)c1 | -7.849% |
| Cc1cc(CN2CCCn3nc(CCC(=O)O)cc3C2)ccc1F | -13.15% |
| COc1ccc(C(=O)N(C)Cc2cc(C)on2)c(F)c1 | 9.615% |
| Cc1ccc(-n2nnc(C(=O)Nc3cc(C)nn3C)c2C2CC2)cc1 | -15.14% |
| CCN1CC(C(=O)NCc2nc(C3CCCCC3)no2)CC1=O (stereo unspecified) | -30.34% |
| COc1c(Cl)cc(C(=O)NCc2n[nH]c(C)n2)cc1Cl | 1.914% |
| O=C(NC(CO)CO)c1coc(COc2cccc(F)c2)n1 | 9.537% |
| O=C(C1CCCO1)N1CCC2(CC1)COCCN(Cc1cccnc1)C2.O=C(O)C(F)(F)F.O=C(O)C(F)(F)F (stereo unspecified) | 128.2% |
| CC(O)CN1CCN(C(=O)c2cnn(-c3ccccc3F)c2)CC1 (stereo unspecified) | -7.908% |
| CN(C)c1cnn(CC(=O)N2Cc3ccccc3C2)c(=O)c1 | 8.607% |
| N#CCc1ccc(OCC(=O)NS(=O)(=O)c2ccc(Cl)s2)cc1 | -0.9374% |
| COc1ccc(-n2ncc(C(C)NCc3cnc(SC)nc3)c2C)cc1 (stereo unspecified) | 30.41% |
| COC(=O)NCC(=O)N1CCC(c2nc3cc(F)ccc3[nH]2)CC1 | -27.28% |
| COCCN1CCN(CCCS(C)(=O)=O)CC1C (stereo unspecified) | 0.5325% |
| O=C(NCC1CC1)C1CCCN(c2cccc(C(F)(F)F)n2)C1 (stereo unspecified) | -14.15% |
| CCCS(=O)(=O)N1CCO[C@H]2[C@@H](Oc3cccnc3)CC[C@@H]21.O=C(O)C(F)(F)F | 101.6% |
| Cc1ccc(CN2CC[C@H](c3nnc(-c4ccco4)o3)C2)cc1 | -0.8562% |
| CN(C)C(=O)c1ccc2c(c1)N(C)C(CC(=O)NCCOCCO)CO2 (stereo unspecified) | 24% |
| C=C/C=c1\c(=C/C)oc2c(NCc3ccccc3)nc(CC)nc12 | 112.6% |

| Structure (SMILES) | Percent Effect |
| --- | --- |
| Cc1cc(Nc2cnccn2)cc(C2CCCN2)n1 (stereo unspecified) | 103.5% |
| O=C(c1c2c(N3CCOCC3)ncnc2n2ccccc12)N1CCCC1 | -0.1651% |
| COc1ccc(OC)c(-n2cnnc2CN)c1 | -14.69% |
| O=C(Nc1ccccc1-c1ccccc1)N1C[C@@H]2CNC[C@]2(C(=O)O)C1 | -1.582% |
| C[C@@H]1CN(C2(C(=O)N(C)C)Cc3ccccc3C2)C[C@H](C)O1 | 1.411% |
| Cn1ccnc1SCCNc1nccc(C(F)(F)F)n1 | -12.11% |
| COc1ccc(C(=O)N2C[C@H]3CC[C@@H]2CN(C)C3)cc1Cl | -11.94% |
| CCc1nc(CNC(C)(CO)C2CCCCC2)no1 (stereo unspecified) | 105.4% |
| COC(=O)NCC(=O)N1CCCn2nc(CN3CC[C@H](F)C3)cc2C1 | -5.697% |
| CN(Cc1ccsc1)C(=O)CNC(=O)N1CCc2ccccc2C1 | 90.63% |
| Nc1nc(CN2CCOC(Cn3cncn3)C2)nc2ccccc12 (stereo unspecified) | -0.7232% |
| Cc1nc(C)n(CC2CCCN2Cc2nc(-c3cccs3)no2)n1 (stereo unspecified) | -9.424% |
| Cc1ccc(C)c2c(=O)cc(CN3CC[C@@H](N)[C@H](O)C3)[nH]c12 | -6.693% |
| CN1CCC(C(=O)N2CCCN(c3cccnn3)CC2)C1 (stereo unspecified) | -4.749% |
| O=c1c2cnc(N3CCOCC3)nc2ccn1-c1ccccc1 | 4.201% |
| Nc1nc2c(c(N3CCCC3)n1)CCN(Cc1ccccn1)CC2 | 7.613% |
| CCNC(=O)c1ccnc(N2CCCC(COc3ccccc3C)C2)c1 (stereo unspecified) | 3.224% |
| CCc1ncc(CN2CCc3nc4sc(C)cc4c(=O)n3CC2)cn1 | 98.79% |
| O=C(NCCOc1ccccc1)C1NCCc2[nH]cnc21 (stereo unspecified) | 9.443% |
| Cc1cc(C)nc(Nc2cccc(C3CCCN(S(C)(=O)=O)C3)n2)n1 (stereo unspecified) | 85.5% |
| CN(CC(O)CO)c1nc(-c2cccnc2)nc2c1CCNC2 (stereo unspecified) | 5.807% |

| Structure (SMILES) | Percent Effect |
| --- | --- |
| CCN(C)S(=O)(=O)NCC(O)c1cc2ccccc2s1 (stereo unspecified) | -28.91% |
| CS(=O)(=O)Cc1ccccc1NCc1cc(Cl)ccc1Cl | 3.453% |
| Cc1ccc(C(=O)N2CCC3(CCN(Cc4ccccn4)C3=O)C2)cn1 (stereo unspecified) | 76.19% |
| O=C(O)C(F)(F)F.O=C(O)C(F)(F)F.O=C(O)C(F)(F)F.c1c[nH]c(CN2CCC3(CC2)COCCN(CCN2CCCC2)C3)c1 | -16.15% |
| Cc1cc(C(=O)N[C@@H]2CCNC[C@H]2O)ccc1Cl | -15.13% |
| O=C(CCC(=O)c1ccccc1)NC1(C(=O)NCC2CC2)CCCC1 | -11.29% |
| O=C1CCC(=O)N1c1nn(Cc2cccc(F)c2)cc1Cl | 81.78% |
| Cc1csc2c(N3CCC(NCCc4ccnn4C)CC3)ncnc12 | 1.51% |
| Cc1cn2c(CN(C)C(=O)c3cccnc3O)c(C)nc2s1 | 1.222% |
| Cc1nn(C)c2nc(NCCOCCO)sc12 | -15.08% |
| CCN(Cc1cccc(Cl)c1)Cn1nc(C)c2c(C)onc2c1=O | 4.514% |
| CC(C(=O)N1CCC(Nc2cccnn2)CC1)n1ccnc1 (stereo unspecified) | 3.754% |
| CCOC(=O)c1ccc(NC(=O)c2c(O)nc3c(c2O)CCCC3)cc1 | 115.5% |
| COc1cccc(CN2C[C@@H]3CC[C@@](O)(c4ccccn4)[C@@H]3C2)c1OC.O=C(O)CC(O)(CC(=O)O)C(=O)O | 115.9% |
| CS(=O)(=O)N1CCC2(CC1)NCCn1c(-c3ccccc3)cnc12.O=C(O)C(F)(F)F.O=C(O)C(F)(F)F | -8.058% |
| CCc1ccc(S(=O)(=O)N2CCCn3ncnc32)s1 | 83.72% |
| CN(CCCc1nccn1C)C(=O)C1CCN(C(=O)C2CCCC2)CC1 | -7.854% |
| COCCn1cnnc1CN(C)c1nc(N)nc2c1CCCC2 | 15.13% |
| CCCn1c(SCC(N)=O)nnc1-c1csc2c1CCCC2 | 99.65% |
